The values below come from the supplement of paper PMC11732987, “Enantioselective OTUD7B fragment discovery through chemoproteomics screening and high-throughput optimisation” (Communications Chemistry, 2025).

Structures are written as SMILES.

The target in this experiment is UniProt O00507. The experiment is described as follows: log2 ratio of Biotin-Ahx-Ub-VS probe labelling (fragment/DMSO); higher = less target engagement (more negative = stronger competition), active = hit call of the paper (q ≤ 0.05, log2 ratio ≤ -1). As to conditions: compound concentration: 200 uM; treatment time: 3 h. A digest of the protocol: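 Lysate from HEK293T cells, 495 µg per sample in Tris/CHAPS/IGEPAL buffer with protease inhibitors, was treated for 3 h in triplicate with fragment at 200 µM or vehicle. Biotin-Ahx-Ub-VS was next added at 0.5 µM final for 1 h. The labelled DUBs were enriched with NeutrAvidin, digested with LysC and trypsin, and run by diaPASEF LC-MS/MS, with values given as average log2 fragment/vehicle ratios by unpaired t-test on global-median-normalised Spectronaut quantities of proteins with ≥2 unique peptides.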
Sequence of UniProt O00507 (O00507 whole entry, the tested form may be a part): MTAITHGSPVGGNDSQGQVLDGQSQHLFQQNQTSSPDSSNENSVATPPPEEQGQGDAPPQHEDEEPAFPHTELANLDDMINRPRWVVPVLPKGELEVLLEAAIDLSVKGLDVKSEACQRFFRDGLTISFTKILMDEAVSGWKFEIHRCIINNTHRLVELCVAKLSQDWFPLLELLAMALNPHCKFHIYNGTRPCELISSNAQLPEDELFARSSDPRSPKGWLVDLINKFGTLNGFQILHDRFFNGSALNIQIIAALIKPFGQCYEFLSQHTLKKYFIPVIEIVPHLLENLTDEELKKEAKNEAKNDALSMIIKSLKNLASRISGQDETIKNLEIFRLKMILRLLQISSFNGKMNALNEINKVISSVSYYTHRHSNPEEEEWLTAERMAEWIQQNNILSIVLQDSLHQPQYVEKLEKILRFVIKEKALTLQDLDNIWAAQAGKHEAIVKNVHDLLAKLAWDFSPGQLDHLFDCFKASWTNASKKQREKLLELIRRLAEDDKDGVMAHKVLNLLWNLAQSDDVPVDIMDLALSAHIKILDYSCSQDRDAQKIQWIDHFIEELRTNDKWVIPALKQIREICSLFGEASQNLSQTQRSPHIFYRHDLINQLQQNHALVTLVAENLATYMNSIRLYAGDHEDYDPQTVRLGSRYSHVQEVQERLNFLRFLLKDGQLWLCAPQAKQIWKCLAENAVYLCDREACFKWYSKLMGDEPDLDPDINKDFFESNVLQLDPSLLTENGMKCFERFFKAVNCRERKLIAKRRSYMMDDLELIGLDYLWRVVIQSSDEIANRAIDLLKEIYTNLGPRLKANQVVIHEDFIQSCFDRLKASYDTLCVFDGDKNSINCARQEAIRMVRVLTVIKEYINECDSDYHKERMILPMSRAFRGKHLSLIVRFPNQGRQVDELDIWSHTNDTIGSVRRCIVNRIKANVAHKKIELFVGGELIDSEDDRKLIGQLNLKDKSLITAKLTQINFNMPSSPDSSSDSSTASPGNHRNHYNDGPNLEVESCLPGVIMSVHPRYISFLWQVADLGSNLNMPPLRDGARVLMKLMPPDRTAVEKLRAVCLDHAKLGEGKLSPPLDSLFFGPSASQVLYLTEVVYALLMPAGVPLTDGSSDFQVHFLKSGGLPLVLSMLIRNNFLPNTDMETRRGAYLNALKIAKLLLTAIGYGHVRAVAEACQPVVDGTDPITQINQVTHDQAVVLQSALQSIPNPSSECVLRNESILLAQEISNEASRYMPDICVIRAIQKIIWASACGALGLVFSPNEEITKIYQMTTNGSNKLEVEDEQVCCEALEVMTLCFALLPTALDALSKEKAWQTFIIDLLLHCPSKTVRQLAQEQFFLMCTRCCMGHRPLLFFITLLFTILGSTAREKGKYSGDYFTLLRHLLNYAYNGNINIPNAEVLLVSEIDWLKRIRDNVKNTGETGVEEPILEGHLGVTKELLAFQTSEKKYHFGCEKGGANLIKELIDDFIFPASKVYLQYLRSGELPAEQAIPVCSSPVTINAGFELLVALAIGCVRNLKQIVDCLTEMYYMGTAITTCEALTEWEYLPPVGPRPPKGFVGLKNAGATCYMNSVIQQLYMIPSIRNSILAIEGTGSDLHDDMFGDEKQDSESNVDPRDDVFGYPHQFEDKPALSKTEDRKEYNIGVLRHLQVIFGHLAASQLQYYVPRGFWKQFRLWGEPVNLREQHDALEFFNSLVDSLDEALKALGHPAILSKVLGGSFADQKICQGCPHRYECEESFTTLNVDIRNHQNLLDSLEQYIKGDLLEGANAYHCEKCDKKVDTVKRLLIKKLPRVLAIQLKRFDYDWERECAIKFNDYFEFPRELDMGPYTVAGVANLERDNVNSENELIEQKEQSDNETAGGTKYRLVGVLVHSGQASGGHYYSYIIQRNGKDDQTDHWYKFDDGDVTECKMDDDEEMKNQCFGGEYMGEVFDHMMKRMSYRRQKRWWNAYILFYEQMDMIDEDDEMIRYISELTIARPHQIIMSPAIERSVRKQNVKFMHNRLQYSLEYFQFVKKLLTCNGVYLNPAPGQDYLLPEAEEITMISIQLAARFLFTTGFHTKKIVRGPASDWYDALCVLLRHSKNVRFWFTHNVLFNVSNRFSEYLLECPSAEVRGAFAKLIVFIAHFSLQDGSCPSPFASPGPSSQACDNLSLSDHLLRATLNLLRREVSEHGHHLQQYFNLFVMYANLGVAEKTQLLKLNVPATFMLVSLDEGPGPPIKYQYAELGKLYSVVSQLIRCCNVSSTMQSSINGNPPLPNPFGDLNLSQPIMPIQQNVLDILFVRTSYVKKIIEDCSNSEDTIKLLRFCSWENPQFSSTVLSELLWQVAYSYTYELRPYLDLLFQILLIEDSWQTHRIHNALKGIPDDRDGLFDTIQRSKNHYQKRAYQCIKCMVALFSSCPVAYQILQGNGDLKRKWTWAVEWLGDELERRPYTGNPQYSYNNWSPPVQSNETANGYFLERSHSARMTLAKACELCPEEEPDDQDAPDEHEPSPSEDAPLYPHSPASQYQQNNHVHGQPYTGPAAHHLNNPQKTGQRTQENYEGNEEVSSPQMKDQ
Regarding `CNC(=O)C1(NC(=O)CCl)CCCCC1`, the “log2 ratio of Biotin-Ahx-Ub-VS probe labelling” value (from here on “log2 ratio”) is 0.215 (inactive).

For `Cl.O=C(CCl)N1CCC(n2nc3ccccc3n2)CC1`, the “log2 ratio” value was -0.531 (inactive).

In the case of `N#Cc1ccccc1N1CCN(C(=O)CCl)CC1`, the “log2 ratio” value is -0.534 (inactive).

Consider `O=C(CCl)NC(Cn1ccccc1=O)c1ccccc1` (centres undefined), for which the “log2 ratio” value was 0.0241 (inactive). In the case of `O=C(CCl)N1CC=C(c2c[nH]c3ccccc23)CC1`, the “log2 ratio” value is -1.28 (active).

`O=C(CCl)NC1CCC(C(F)(F)F)CC1` (centres undefined): the “log2 ratio” value was -0.728 (inactive). As to `Cc1ccc2nnc(CNC(=O)CCl)n2c1`, the “log2 ratio” value was 0.487 (inactive). For the compound `Cl.Cn1nccc1C(NC(=O)CCl)c1ccccc1` (centres undefined), the “log2 ratio” value was 0.249 (inactive). In the case of `O=C(CCl)Nc1ccc(F)cc1F`, the “log2 ratio” value was -0.387 (inactive). Then `Cc1n[nH]c2c1CN(C(=O)CCl)CC2`, with -0.966 (inactive). The figure for `O=C(CCl)N1CCOC2(CCC2)CC1` is -0.268 (inactive). On to `CC(NC(=O)CCl)c1cccc(Cl)c1` (centres undefined), for which the “log2 ratio” value was -0.176 (inactive). As to `O=C(CCl)NCC1(c2ccccc2)CC1`, the “log2 ratio” value is 0.153 (inactive).

With `CC1(NC(=O)CCl)CCS(=O)(=O)C1` (centres undefined), the “log2 ratio” value is -0.402 (inactive). As for `Cc1cccn2cc(CCNC(=O)CCl)nc12.Cl`, the “log2 ratio” value was -0.143 (inactive).

Turning to `CN(CCc1ncc(Br)cn1)C(=O)CCl.Cl`, the “log2 ratio” value was -0.225 (inactive). As to `O=C(CCl)N1CCCCC12CCOCC2`, the “log2 ratio” value was -0.561 (inactive). On to `Cl.O=C(CN1CCN(C(=O)CCl)CC1)Nc1ccc(F)cc1`, for which the “log2 ratio” value is 0.543 (inactive).

`O=C(CCl)NCCc1ccc2c(c1)OCCO2`: the “log2 ratio” value is -0.489 (inactive). The figure for `O=C(CCl)NC1(c2ccc3c(c2)OCCO3)CCCC1` is -0.152 (inactive).

`COCC[C@@H](NC(=O)CCl)c1ccccc1`: the “log2 ratio” value is -0.0256 (inactive). Take `CC(NC(=O)CCl)c1ccc2[nH]ncc2c1` (centres undefined): the “log2 ratio” value was -0.939 (inactive). Consider `Cl.Cn1ncc2c1CC(NC(=O)CCl)CC2` (centres undefined), for which the “log2 ratio” value is 0.311 (inactive). As to `CCC1c2ccsc2CCN1C(=O)CCl` (centres undefined), the “log2 ratio” value is -0.266 (inactive). In the case of `Cc1cccnc1NC(=O)C1CCN(C(=O)CCl)CC1.Cl`, the “log2 ratio” value was -0.282 (inactive). In the case of `O=C(CCl)N1CCCC2CCCCC21` (centres undefined), the “log2 ratio” value is -0.0343 (inactive). The figure for `Cl.Cn1cnc2cc(CNC(=O)CCl)ccc21` is 0.245 (inactive); for `Cl.Cn1c(CNC(=O)CCl)nc2cccnc21` it is -0.348 (inactive). On to `N#Cc1ccc(Cl)cc1NC(=O)CCl`, for which the “log2 ratio” value was -0.451 (inactive).

Consider `CN(C(=O)CCl)c1nc2ccccc2s1`, for which the “log2 ratio” value is 0.257 (inactive).

With `Cc1n[nH]c(=O)c2c(NC(=O)CCl)oc(C)c12`, the “log2 ratio” value is 0.347 (inactive).

For `CC(=O)Nc1ccc(NC(=O)CCl)cc1`, the “log2 ratio” value was -0.353 (inactive).

Turning to `O=C(CCl)N1CCOC2(CCC2)C1`, the “log2 ratio” value is 0.31 (inactive). Regarding `Cl.O=C(CCl)N1CCc2ncncc2C1`, the “log2 ratio” value was -0.362 (inactive).
